Experiment [1] concerns the target Albumin (Bos taurus) (UniProt P02769). The experiment is described as follows: bovine serum albumin binders on microarray, profiling panel, artefact control for SMM control protein annotation, biochemical, small-molecule microarray, Alexa647 label, 635/667 nm fluorescence (AID 1118).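 Note: score merges 667 nm emission intensity and signal-to-noise per printed compound spot.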 The conditions noted are these: BSA-A647 binding, fluorescence 635 nm, higher = more signal.

Experiment [2] in a line: small-molecule microarray binders of probe aXIP, primary screen, biochemical, NeuroSMM set, 635/667 nm fluorescence (AID 1119).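 Note: probe is the protein aXip251-270 applied at 1 µg/mL to compound-printed slides; binding of probe to printed compounds measured as 667 nm fluorescence plus signal to noise.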 The conditions noted are these: higher = more signal, called active from +8 up or from −8 down.
The nature of experiment [3]: small-molecule binders of probe aNOTCH3, primary screen, biochemical, small-molecule microarray, 635/667 nm fluorescence (AID 1120).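 Note: probe is a biotin-tagged antibody raised against NOTCH3 rather than NOTCH3 protein; score merges spot fluorescence near 667 nm with spot signal to noise.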 The conditions noted are these: higher = more signal.
A short description of experiment [4]: small-molecule binders of probe aNOTCH2, primary screen, biochemical, small-molecule microarray, 635/667 nm fluorescence (AID 1121).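 Note: score merges feature fluorescence read at 667 nm with its signal to noise.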 The conditions noted are these: higher = more signal.
Experiment [5] has as its target Carbonic anhydrase 2 (Homo sapiens) (UniProt P00918). The experiment in a line: CAII small-molecule binders, profiling panel, biochemical, small-molecule microarray, Alexa647-labelled CAII (AID 1122). The conditions noted are these: CAII-A647 binding fluorescence, higher = more signal.
Experiment [6] can be described thus: COS7 lysate on small-molecule microarray, probe aHis, 635 nm (AID 1123).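 Note: z-score combines 667nm fluorescence intensity with signal-to-noise per printed compound spot.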 The conditions noted are these: COS7 cell lysate, fluorescence, higher = more signal.
A short description of experiment [7]: compound binding in COS7 lysate, probe aLAP1, primary screen, cell lysate, small-molecule microarray (AID 1124).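 Note: lysate comes from COS7 cells expressing LAP1 and is applied at 0.3 µg/mL; score merges spot fluorescence near 667 nm with signal-to-noise over triplicate slides.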 The conditions noted are these: probe aLAP1, fluorescence, higher = more signal.
In experiment [8] the test system is Sam68 (KHDRBS1). The experiment in a line: Sam68 small-molecule binders, primary screen, biochemical, small-molecule microarray, 635 nm fluorescence (AID 1125).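 Note: score merges 667 nm channel intensity with signal to noise over triplicate slides.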 The conditions noted are these: small-molecule microarray binding, higher = more signal.
Experiment [9] deals with Chordin-like protein 2 (CHRDL2). The experiment is described as follows: CHRDL2 small-molecule binders, primary screen, biochemical, small-molecule microarray, 635 nm fluorescence (AID 1126).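 Note: printed compound slides probed with Chrdl2 protein at 4 µg/mL for 1 h at 4 C; score merges 667 nm emission intensity with signal to noise over three replicate slides.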 The conditions noted are these: small-molecule microarray binding, fluorescence 635 nm; higher = more signal.
In experiment [10] the target is Concanavalin-A (Canavalia ensiformis) (UniProt P02866). The experiment is described as follows: ConA small-molecule binders, primary screen, artefact control for SMM control protein annotation, biochemical, small-molecule microarray, Alexa647 label, 635 nm (AID 1127).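 Note: z combines 667 nm emission intensity with signal-to-noise across three replicate slides.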 The conditions noted are these: ConA-A647 binding fluorescence, higher = more signal.

Consider ten molecules from PubChem BioAssay.

SMILES strings stand for the structures. Values joined by “and” are separate entries in the source; they are usually repeats but may differ in a detail not shown here. Equal entries are not always repeated. Active and inactive are the calls of the source.

Albumin (Bos taurus), sequence (P02769 whole entry, looked up): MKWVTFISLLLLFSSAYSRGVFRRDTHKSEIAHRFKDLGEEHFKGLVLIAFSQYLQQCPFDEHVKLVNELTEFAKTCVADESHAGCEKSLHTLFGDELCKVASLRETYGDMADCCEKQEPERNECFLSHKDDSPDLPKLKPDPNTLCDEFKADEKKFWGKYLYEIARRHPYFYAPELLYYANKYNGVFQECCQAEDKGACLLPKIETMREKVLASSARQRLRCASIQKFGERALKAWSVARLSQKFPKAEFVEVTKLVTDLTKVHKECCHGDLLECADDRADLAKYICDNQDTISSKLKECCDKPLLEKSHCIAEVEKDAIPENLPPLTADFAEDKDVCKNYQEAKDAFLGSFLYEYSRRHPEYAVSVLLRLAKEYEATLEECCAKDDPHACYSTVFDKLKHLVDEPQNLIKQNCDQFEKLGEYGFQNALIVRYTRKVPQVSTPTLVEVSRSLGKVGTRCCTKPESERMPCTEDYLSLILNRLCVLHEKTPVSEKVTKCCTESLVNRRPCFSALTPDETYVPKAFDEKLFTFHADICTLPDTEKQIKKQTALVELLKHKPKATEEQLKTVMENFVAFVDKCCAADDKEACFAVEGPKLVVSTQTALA
Concanavalin-A (Canavalia ensiformis), sequence (P02866 whole entry, looked up): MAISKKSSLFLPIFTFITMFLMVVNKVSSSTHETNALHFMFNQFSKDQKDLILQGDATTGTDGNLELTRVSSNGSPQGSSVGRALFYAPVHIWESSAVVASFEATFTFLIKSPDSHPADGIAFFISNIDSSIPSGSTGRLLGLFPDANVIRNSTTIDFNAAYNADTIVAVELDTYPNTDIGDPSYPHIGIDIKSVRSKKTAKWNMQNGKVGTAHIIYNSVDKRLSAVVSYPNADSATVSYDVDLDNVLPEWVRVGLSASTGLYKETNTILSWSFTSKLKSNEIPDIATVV

As for `C=CCN(Cc1ccccc1)C(=O)C1N(c2ccc(CCO)cc2)C(=O)C2C(C(=O)O)C3C=CC21O3` (stereo not given), the composite z-score in [1] was -1.88 and -0.419; in [3], -0.393 and -0.575; in experiment [4] it was -0.201 and 0.0434; in experiment [5] it was 0.942 and 0.937; in experiment [6] it was -0.361 and -0.701; in [7], -0.418 and -0.931. In addition, the composite z-score in experiment [8] was -1.15 and -1.08; in [9], -1.61 and -3.84; in experiment [10], -1.82 and -1.97. For the same molecule, the composite Z-score in experiment [2] was -0.364 (inactive) and -0.371 (inactive).

For `CCOC(=O)[C@@H]1CC=C2CC1C(=O)N1CCC[C@@H]1[C@H]2O[Si](C)(C)C(C)(C)C` (stereo not given in full), the composite z-score in [1] is -0.657 and -0.964; in [3], -0.227 and -0.352; in [4], -0.147 and -0.202; in experiment [5] it was -0.33 and -0.492; in experiment [6], -0.273 and -0.211; in experiment [7], -0.687 and -0.442. In addition, the composite z-score in experiment [8] is -1.04 and -1.8; in experiment [9] it was -0.486 and -0.0717; in experiment [10], -2.59 and -3.25. For the same molecule, the composite Z-score in experiment [2] was 0.047 (inactive) and -0.365 (inactive).

Regarding `CC(C)=NOCc1ccc(-c2cn([C@@H]3COC[C@H]3O)nn2)cc1`, the composite z-score in [1] is 0.655; in [3] it was -0.0179; in experiment [4], -0.131; in experiment [5] it was -0.132; in [6], 0.355; in experiment [7], -0.116. For the same molecule, the composite z-score was -0.103 in experiment [8], 0.329 in experiment [9] and 0.0843 in experiment [10]. For the same molecule, the composite Z-score in experiment [2] is 0.43 (inactive).

As for `C[N+](C)(C)CCCCNC(=O)[C@@H]1C[C@@H]2C(=O)N[C@@H](CCCC[N+](C)(C)C)C(=O)N2[C@@H]1c1cccc(OCCO)c1`, the composite z-score in experiment [1] is -0.916 and -0.121; in experiment [3] it was 0.197 and 0.129; in experiment [4], -0.0066 and -0.0861; in experiment [5], 0.389 and 0.799; in [6], 1.19 and 2.25; in experiment [7], 0.0458 and 1.65. The composite z-score in experiment [8] is 1.31 and 0.767; in experiment [9], 1.56 and 1.47; in experiment [10] it was 1.13 and 0.657. The composite Z-score in experiment [2] is 0.104 (inactive) and 2 (inactive).

Take `C[N+](C)(C)CCCCCCNC(=O)[C@H]1C[C@H]2C(=O)N[C@@H](CCCC[N+](C)(C)C)C(=O)N2[C@H]1c1ccc(O)cc1`: the composite z-score in experiment [1] is -1.56 and 0.119; in [3], -0.0359 and -0.0947; in experiment [4] it was -0.136 and -0.0651; in experiment [5], 0.142 and 0.718; in experiment [6], 0.186 and 0.951; in experiment [7], -0.149 and -0.179. In addition, the composite z-score in experiment [8] was 0.0061 and 0.117; in [9] it was 0.823 and 0.178; in experiment [10], -0.341 and -0.163. In addition, in experiment [2], the composite Z-score was -0.232 (inactive) and 0.577 (inactive).

As for `CCOC(=O)C[C@H]1[C@H](OC(=O)c2ccccc2-c2ccccc2)[C@@H](NC(=O)c2ccccc2)c2cc(OCCCO)ccc2N1C(=O)c1ccc2ccccc2n1`, the composite z-score was 0.369 and 0.645 in experiment [1]; 0.0223 and 0.228 in experiment [3]; -0.0073 and -0.0357 in experiment [4]; 0.348 and 0.0749 in [5]; 0.25 and 0.958 in experiment [6]; 0.0741 and 0.356 in [7]. Besides, the composite z-score in experiment [8] was 0.443 and 1.2; in experiment [9] it was 0.243 and 0.175; in [10] it was 0.436 and 1.04. In [2], the composite Z-score was 0.095 (inactive) and 0.291 (inactive).

With `C=CCN1C(=O)[C@]2(O[C@H](CCn3cc(CCO)nn3)[C@@H]([Si](C)(C)c3ccc(OC)cc3)[C@@H]2C)c2cc(N3C(=O)c4cccc5cccc3c45)ccc21`, the composite z-score in experiment [1] is 0.558 and 0.668; in [3], 0.0522 and 0.0259; in experiment [4] it was -0.106 and -0.162; in [5], 0.227 and 0.417; in experiment [6], 1.88 and 0.772; in experiment [7], 0.163 and -0.46. Moreover, the composite z-score in [8] is 1.2 and 0.787; in experiment [9] it was 0.431 and 0.191; in [10] it was 1.08 and 1.06. Also, the composite Z-score in experiment [2] is 0.729 (inactive) and 0.573 (inactive).

Turning to `C=CCN(C(=O)C(c1cccs1)N(C(=O)/C=C\C(=O)O)C(C)(C)CO)c1ccc(OC)cc1` (stereo not given), the composite z-score in experiment [1] is -0.427 and -0.637; in experiment [3] it was -0.298 and -0.219; in [4], -0.143 and -0.133; in [5], 0.937 and 0.938; in experiment [6] it was 1.72 and 0.0237; in [7], 0.92 and 1.17. Besides, the composite z-score is -0.294 and -0.786 in experiment [8]; -1.74 and -0.727 in [9]; -0.692 and -0.93 in [10]. Also, the composite Z-score in experiment [2] was -0.431 (inactive) and -0.215 (inactive).

`CC(CO)N1C(=O)[C@@H]2C3C(=O)OCCC=C[C@H]3OC23C=CCN(C(C)(C)C)C(=O)[C@@H]13` (stereo not given in full): the composite z-score is 0.231 and -0.322 in experiment [1]; -0.34 and 0.037 in [3]; -0.211 and -0.14 in experiment [4]; 0.863 and 0.837 in [5]; -0.329 and 0.395 in experiment [6]; 0.241 and 1.27 in [7]. Also, the composite z-score in [8] is -0.349 and 0.36; in [9] it was -1.5 and -0.54; in [10], -2.13 and -0.887. In addition, the composite Z-score in experiment [2] is -0.734 (inactive) and 0.825 (inactive).

Turning to `C=CCN(CCCCC)C(=O)C(c1cccs1)N(C(=O)/C=C\C(=O)O)c1c(Cl)cccc1CO` (stereo not given), the composite z-score in experiment [1] was -0.678 and -0.603; in experiment [3], -0.533 and -0.396; in [4], -0.057 and -0.187; in experiment [5], 0.91 and 0.768; in experiment [6], -0.774 and -0.96; in experiment [7] it was 1.62 and -0.0008. Also, the composite z-score in [8] is -1.09 and -1.41; in experiment [9], -2.67 and -1.87; in experiment [10], -0.906 and -1.52. Moreover, in experiment [2], the composite Z-score was -0.798 (inactive) and 0.414 (inactive).
